Laboratory results as given in the supplement of paper PMC6555819.

Experiments:
Assay in all cases: PBM binding z-score (relative to random genomic background probes); higher = stronger binding; sequences stand for … in GC…GCGATTGACAGCGTAGAATGAAGG
[1] = tested on: FXR:RXRa (NR concentration 270 nM, RXRa partner concentration 90 nM)
In short: (§1)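 Probes were double-stranded and carried 34-nt variable regions with direct-repeat seeds, single-nucleotide variants, half-site ablations and random human genomic background sequences, printed on custom Agilent 4×180K protein-binding microarrays. Arrays were incubated 1 h with ligand-free nuclear receptor dimers in PBS pH 7.4, 2% milk, 0.02% Triton X-100, 1 mM DTT, 0.2 mg/mL BSA and 0.4 mg/ml salmon testes DNA. Antibodies against each partner (one per run) detected binding, and scanned fluorescence was regression-normalized. Binding z-scores use the random background probes as reference.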

[2] = tested on: LXRa:RXRa (NR concentration 270 nM, RXRa partner concentration 90 nM)
In short: as §1

[3] = tested on: LXRa homodimer (NR concentration 270 nM)
In short: as §1

[4] = tested on: LXRb:RXRa (NR concentration 270 nM, RXRa partner concentration 90 nM)
In short: as §1

[5] = tested on: LXRb homodimer (NR concentration 270 nM)
In short: as §1

[6] = tested on: PPARa:RXRa (NR concentration 270 nM, RXRa partner concentration 90 nM)
In short: as §1

[7] = tested on: PPARg:RXRa (NR concentration 180 nM, RXRa partner concentration 90 nM)
In short: as §1

[8] = tested on: PPARg:RXRa 270nM:90nM, anti-RXR (NR concentration 270 nM, RXRa partner concentration 90 nM)
In short: as §1

[9] = tested on: PPARg:RXRa 30nM:10nM, anti-RXR (NR concentration 30 nM, RXRa partner concentration 10 nM)
In short: as §1

[10] = tested on: PPARg:RXRa 90nM:30nM, anti-RXR (NR concentration 90 nM, RXRa partner concentration 30 nM)
In short: as §1

**Q.** With ATATGTAGGTTAGCTGGCGTCATTCAGACTAGGC as the sequence, how does the PBM binding z-score [1] read?
**A.** -0.167

**Q.** What about the PBM binding z-score [2] of the same sequence?
**A.** 0.0704

**Q.** What about the PBM binding z-score [3] of the same sequence?
**A.** -0.277

**Q.** What about the PBM binding z-score [4] of the same sequence?
**A.** -0.239

**Q.** What about the PBM binding z-score [5] of the same sequence?
**A.** 0.141

**Q.** And the PBM binding z-score [6]?
**A.** 1.69

**Q.** And the PBM binding z-score [7]?
**A.** 2.61

**Q.** And the PBM binding z-score [8]?
**A.** 2.43

**Q.** And the PBM binding z-score [9]?
**A.** 0.729

**Q.** What about the PBM binding z-score [10] of the same sequence?
**A.** 1.81

**Q.** For GCTGCTAGGTCAACTGATGGTGAGCTAAAGCTCG, which PBM binding z-score [1] is on record?
**A.** 4.47

**Q.** And the PBM binding z-score [2]?
**A.** 2.63

**Q.** What about the PBM binding z-score [3] of the same sequence?
**A.** -0.169

**Q.** What about the PBM binding z-score [4] of the same sequence?
**A.** 1.71

**Q.** And the PBM binding z-score [5]?
**A.** -0.179

**Q.** And the PBM binding z-score [6]?
**A.** 3.57

**Q.** What about the PBM binding z-score [7] of the same sequence?
**A.** 2.57

**Q.** And the PBM binding z-score [8]?
**A.** 3.02

**Q.** And the PBM binding z-score [9]?
**A.** 0.564

**Q.** And the PBM binding z-score [10]?
**A.** 2.06

**Q.** For ATGTGTAGGTTAGGGTCATTCAGAAAGTAGGGAA, which PBM binding z-score [1] is on record?
**A.** 5.11

**Q.** And the PBM binding z-score [2]?
**A.** 4.15

**Q.** And the PBM binding z-score [3]?
**A.** 1.8

**Q.** What about the PBM binding z-score [4] of the same sequence?
**A.** 4.76

**Q.** And the PBM binding z-score [5]?
**A.** 2.68

**Q.** What about the PBM binding z-score [6] of the same sequence?
**A.** 5.13

**Q.** And the PBM binding z-score [7]?
**A.** 4.57

**Q.** What about the PBM binding z-score [8] of the same sequence?
**A.** 4.47

**Q.** And the PBM binding z-score [9]?
**A.** 2.37

**Q.** What about the PBM binding z-score [10] of the same sequence?
**A.** 3.65

**Q.** Which PBM binding z-score [1] does the source give for CCTTACGGGTCACTCCATGTTATAGCATCGGAGT here?
**A.** 4.2

**Q.** And the PBM binding z-score [2]?
**A.** 4.36

**Q.** What about the PBM binding z-score [3] of the same sequence?
**A.** -0.0151

**Q.** What about the PBM binding z-score [4] of the same sequence?
**A.** 2.66

**Q.** And the PBM binding z-score [5]?
**A.** 0.251

**Q.** And the PBM binding z-score [6]?
**A.** 4.37

**Q.** And the PBM binding z-score [7]?
**A.** 3.24

**Q.** And the PBM binding z-score [8]?
**A.** 3.49

**Q.** And the PBM binding z-score [9]?
**A.** 0.894

**Q.** What about the PBM binding z-score [10] of the same sequence?
**A.** 2.33

**Q.** What does the source list for CAAGCTAGGTCAAAGGTCAAAGTCGAGCCAACCA?
**A.** PBM binding z-score [1]: 8.68; PBM binding z-score [2]: 7.38; PBM binding z-score [3]: 5.19; PBM binding z-score [4]: 7.27; PBM binding z-score [5]: 2.73; PBM binding z-score [6]: 7.38; PBM binding z-score [7]: 12.9; PBM binding z-score [8]: 10.7; PBM binding z-score [9]: 12; PBM binding z-score [10]: 12

**Q.** Which results are given for TCTAGTTGGTCGCGGAGGTCACACACGACGGGTA?
**A.** PBM binding z-score [1]: 2.99; PBM binding z-score [2]: 3.17; PBM binding z-score [3]: 2.21; PBM binding z-score [4]: 2.94; PBM binding z-score [5]: 0.671; PBM binding z-score [6]: 3.61; PBM binding z-score [7]: 2.02; PBM binding z-score [8]: 3.04; PBM binding z-score [9]: 2.94; PBM binding z-score [10]: 2.83

**Q.** With CGTCAAAGTTCAAGGCAACGTAACAGAAAGCAGC as the sequence, how does the PBM binding z-score [1] read?
**A.** 5.83

**Q.** And the PBM binding z-score [2]?
**A.** 5.32

**Q.** And the PBM binding z-score [3]?
**A.** 2.35

**Q.** What about the PBM binding z-score [4] of the same sequence?
**A.** 2.97

**Q.** What about the PBM binding z-score [5] of the same sequence?
**A.** 0.47

**Q.** What about the PBM binding z-score [6] of the same sequence?
**A.** 4.47

**Q.** And the PBM binding z-score [7]?
**A.** 3.88

**Q.** What about the PBM binding z-score [8] of the same sequence?
**A.** 4.87

**Q.** What about the PBM binding z-score [9] of the same sequence?
**A.** 1.54

**Q.** And the PBM binding z-score [10]?
**A.** 3.53

**Q.** What does the source list for ATCGAAAGGTCGACGAGTTGAGTATACACCGTTT?
**A.** PBM binding z-score [1]: 3.68; PBM binding z-score [2]: 3.25; PBM binding z-score [3]: 0.0436; PBM binding z-score [4]: 2.75; PBM binding z-score [5]: 0.676; PBM binding z-score [6]: 3.98; PBM binding z-score [7]: 2.27; PBM binding z-score [8]: 2.77; PBM binding z-score [9]: 1.17; PBM binding z-score [10]: 1.91

**Q.** ATCGAAATGTCGTGAGGTGAGTATACAGAAAGGC was tested. Which PBM binding z-score [1] did it give?
**A.** 0.101

**Q.** And the PBM binding z-score [2]?
**A.** -0.0819

**Q.** And the PBM binding z-score [3]?
**A.** -0.191

**Q.** What about the PBM binding z-score [4] of the same sequence?
**A.** -0.0754

**Q.** And the PBM binding z-score [5]?
**A.** -0.00242

**Q.** And the PBM binding z-score [6]?
**A.** -0.0374

**Q.** And the PBM binding z-score [7]?
**A.** 0.546

**Q.** And the PBM binding z-score [8]?
**A.** -0.0357

**Q.** And the PBM binding z-score [9]?
**A.** -0.12

**Q.** What about the PBM binding z-score [10] of the same sequence?
**A.** 0.0916

**Q.** Which results are given for ATATGTAGGTTAGGGTCATCCAGAAAGTAGGGAA?
**A.** PBM binding z-score [1]: 5.11; PBM binding z-score [2]: 4.21; PBM binding z-score [3]: 1.16; PBM binding z-score [4]: 4.31; PBM binding z-score [5]: 1.44; PBM binding z-score [6]: 5.62; PBM binding z-score [7]: 8.03; PBM binding z-score [8]: 6.66; PBM binding z-score [9]: 4.94; PBM binding z-score [10]: 6.67

**Q.** With CAAACTAGGTCACAGAGGGCAAAGTCCGTGCGTA as the sequence, how does the PBM binding z-score [1] read?
**A.** 5.08

**Q.** What about the PBM binding z-score [2] of the same sequence?
**A.** 4.6

**Q.** What about the PBM binding z-score [3] of the same sequence?
**A.** 2.26

**Q.** What about the PBM binding z-score [4] of the same sequence?
**A.** 3.61

**Q.** And the PBM binding z-score [5]?
**A.** 0.517

**Q.** And the PBM binding z-score [6]?
**A.** 5.45

**Q.** What about the PBM binding z-score [7] of the same sequence?
**A.** 8.81

**Q.** And the PBM binding z-score [8]?
**A.** 7.31

**Q.** What about the PBM binding z-score [9] of the same sequence?
**A.** 5.42

**Q.** And the PBM binding z-score [10]?
**A.** 7.28

**Q.** Which PBM binding z-score [1] does the source give for CGAACTAGGTCACAAGGACAGTGAAGAGGTTGGA here?
**A.** 3.87

**Q.** What about the PBM binding z-score [2] of the same sequence?
**A.** 2.13

**Q.** What about the PBM binding z-score [3] of the same sequence?
**A.** 0.193

**Q.** What about the PBM binding z-score [4] of the same sequence?
**A.** 1.57

**Q.** And the PBM binding z-score [5]?
**A.** -0.115

**Q.** And the PBM binding z-score [6]?
**A.** 5.01

**Q.** And the PBM binding z-score [7]?
**A.** 8.73

**Q.** What about the PBM binding z-score [8] of the same sequence?
**A.** 7.01

**Q.** And the PBM binding z-score [9]?
**A.** 4.93

**Q.** What about the PBM binding z-score [10] of the same sequence?
**A.** 6.82
